Assay outcomes: PubChem BioAssay, several laboratories
In the library only some 27% were active in any assay of this set; here they are far more common.
CYP2C19 activ: cytochrome P450 2C19 (human) activation; P33261; recombinant CYP2C19, luciferin-H EGE luminescence; active compounds read high; 0 = fully inhibited enzyme, 1 = untreated enzyme; activation factor at 5 µM; 96,000 tested, under 10 active;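 active = activation factor of at least 2 at 5 µM in the primary screen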;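 also: 0 = wells with 2.5 mM tranylcypromine and 1 = vehicle-only wells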
sEH act: soluble epoxide hydrolase (human) activation. hit rate 0.04% among 91,000. P34913. AID 717. activation, % at 2 µM. purified human sEH enzymatic activity, activator screen; in the data active = activation above about 37%
Target sequence (P34913 whole entry, looked up): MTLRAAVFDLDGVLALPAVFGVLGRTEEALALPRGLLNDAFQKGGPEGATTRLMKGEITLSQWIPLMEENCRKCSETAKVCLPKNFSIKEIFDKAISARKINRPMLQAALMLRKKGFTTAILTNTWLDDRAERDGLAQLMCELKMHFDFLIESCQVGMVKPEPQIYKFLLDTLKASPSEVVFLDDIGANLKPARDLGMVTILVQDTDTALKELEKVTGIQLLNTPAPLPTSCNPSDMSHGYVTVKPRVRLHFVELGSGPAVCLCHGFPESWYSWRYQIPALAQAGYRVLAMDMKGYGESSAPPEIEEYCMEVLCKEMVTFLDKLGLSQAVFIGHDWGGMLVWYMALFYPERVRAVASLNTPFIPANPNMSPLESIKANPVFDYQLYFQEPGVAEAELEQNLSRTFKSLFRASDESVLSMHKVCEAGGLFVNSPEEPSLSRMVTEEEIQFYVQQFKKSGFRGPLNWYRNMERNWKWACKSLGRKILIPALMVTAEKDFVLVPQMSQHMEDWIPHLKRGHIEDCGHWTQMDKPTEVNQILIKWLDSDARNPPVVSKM
sEH inhibitor: soluble epoxide hydrolase (human) inhibition; hit rate 0.34% among 91,000; inhibition, % at 2 µM; AID 707; recombinant human sEH enzymatic activity assay; P34913; in the data active = inhibition above about 80%
CYP2C9 inhib: human CYP2C9 inhibition. CYP2C9 Supersomes, luciferin-H conversion, luminescence. inhibition, % at 5 µM. hit rate 20% among 96,000;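 active = blocking of liver enzyme CYP2C9 beyond about 50% at 5 µM, limit read from the data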
CYP2C9 activ: increases human cytochrome P450 2C9 activity | P11712 | recombinant CYP2C9, luciferin-H conversion, luminescence; active compounds read high; factor 1 = untreated enzyme, 0 = blocked | hit rate 1.4% among 96,000 | activation factor at 5 µM;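 active = activation factor of 2 or more for CYP2C9 at a 5 µM dose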;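 also: 0 = sulfaphenazole-blocked wells and 1 = vehicle-only wells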
CYP2C19 inhib: blocks human cytochrome P450 2C19; P33261; CYP2C19 Supersomes, luciferin-H EGE luminescence, 30 min; inhibition, % at 5 µM; hit rate 21% among 96,000;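 active = CYP2C19 inhibition above a set limit at 5 µM in the primary screen, cut at about 50% in these data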;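 also: plate controls were negative control wells for no effect and 2.5 mM tranylcypromine positive control for full effect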
* = called active by the depositor.

How did Cc1ccc(OCCN2CCCCCC2)c(C)c1 do in these assays?
CYP2C19 activ: 0.4; sEH act: 8.0; sEH inhibitor: -7.8; CYP2C9 inhib: 15.4; CYP2C9 activ: 0.8; CYP2C19 inhib: 58.5*

What do the screens show for `COc1nc(-c2ccccc2)c2c(c1C#N)CC(C)(C)OC2`?
CYP2C19 activ: 0.2; sEH act: 11.5; sEH inhibitor: -14.2; CYP2C9 inhib: 47.3; CYP2C9 activ: 0.5; CYP2C19 inhib: 78.2*

Results for CCCCC(c1nnnn1CCOC)N1CCN(C)CC1 (stereo unspecified) ?
sEH act: 26.1; sEH inhibitor: -22.1

What do the screens show for `Cn1c(NC(=O)c2cc(Br)ccc2Cl)cc(=O)n(C)c1=O`?
CYP2C19 activ: 0.4; sEH act: 23.5; sEH inhibitor: -24.8; CYP2C9 inhib: 28.9; CYP2C9 activ: 0.7; CYP2C19 inhib: 59.4*

What do the screens show for `Cc1nnc2ccc(N3CCN(C(=O)c4ccccc4)CC3)nn12`?
CYP2C19 activ: 0.8; sEH act: -11.8; sEH inhibitor: 13.8; CYP2C9 inhib: -17.2; CYP2C9 activ: 1.2; CYP2C19 inhib: 17.3

What do the screens show for `CC(=O)N1CCCc2cc(S(=O)(=O)N3CCc4ccccc4C3)ccc21`?
CYP2C19 activ: 0.3; CYP2C9 inhib: -4.3; CYP2C9 activ: 1; CYP2C19 inhib: 74.4*

Results for CCOc1cccc(C2C(C(=O)c3ccc(C)o3)=C(O)C(=O)N2c2nccs2)c1 (stereo unspecified) ?
CYP2C19 activ: 0.7; sEH act: -10.4; sEH inhibitor: 11.0; CYP2C9 inhib: 29.1; CYP2C9 activ: 0.7; CYP2C19 inhib: 33.2

What do the screens show for `CC(OC(=O)c1cc2sccc2n1C)C(=O)NCc1ccc2c(c1)OCO2` (stereo unspecified)?
CYP2C19 activ: 0.7; sEH act: -10.7; sEH inhibitor: 12.5; CYP2C9 inhib: 82.3*; CYP2C9 activ: 0.2; CYP2C19 inhib: 31.8

Results for O=C(Nc1ccc(Oc2ccccc2)cc1)C1CCCO1 (stereo unspecified) ?
CYP2C19 activ: 0.4; sEH act: -6.5; sEH inhibitor: 10.2; CYP2C9 inhib: 15.1; CYP2C9 activ: 0.8; CYP2C19 inhib: 58.4*

Results for Cn1c(=O)cc(OCC(=O)NC2CCCCC2)c2ccccc21 ?
CYP2C19 activ: 0.4; sEH act: -10.3; sEH inhibitor: 12.4; CYP2C9 inhib: 1.6; CYP2C9 activ: 1; CYP2C19 inhib: 62.3*

How did COc1ccc(C(=O)CSc2nn3c(=O)c(C(C)(C)C)nnc3s2)cc1 do in these assays?
CYP2C19 activ: 0.9; sEH act: 19.7; sEH inhibitor: -17.8; CYP2C9 inhib: 26.7; CYP2C9 activ: 0.7; CYP2C19 inhib: 13.8

How did CC(C)CCn1c(SCC(=O)c2ccccc2)nc2c1c(=O)[nH]c(=O)n2C do in these assays?
CYP2C19 activ: 0.8; sEH act: -5.4; sEH inhibitor: 0.1; CYP2C9 inhib: 73.3*; CYP2C9 activ: 0.3; CYP2C19 inhib: 18.7

Results for CCN(Cc1ccccc1)S(=O)(=O)c1ccc(S(=O)(=O)N2CCN(CCC#N)CC2)cc1 ?
CYP2C19 activ: 1.3; CYP2C9 inhib: -2.7; CYP2C9 activ: 1; CYP2C19 inhib: -25.5

What do the screens show for `CC(C)C1C(C#N)=C(N)Oc2n[nH]c(C(C)(C)C)c21` (stereo unspecified)?
CYP2C19 activ: 1; sEH act: 7.8; sEH inhibitor: -4.3; CYP2C9 inhib: 7.3; CYP2C9 activ: 0.9; CYP2C19 inhib: -1.5

Results for COc1cccc(-c2cc(C(=O)N3CCCCCC3)no2)c1 ?
CYP2C19 activ: 0.6; sEH act: -0.1; sEH inhibitor: -0.8; CYP2C9 inhib: -12.6; CYP2C9 activ: 1.1; CYP2C19 inhib: 44.7

Results for CCS(=O)(=O)CCSc1nc2ccccc2s1 ?
CYP2C19 activ: 0.3; sEH act: 4.2; sEH inhibitor: -4.8; CYP2C9 inhib: -49.4; CYP2C9 activ: 1.5; CYP2C19 inhib: 71.9*

Results for Cc1ccc(Nc2nc(C3CC3)cs2)cc1 ?
CYP2C19 activ: 0.8; CYP2C9 inhib: 26.3; CYP2C9 activ: 0.7; CYP2C19 inhib: 20.5

How did CCCc1cc(=O)n2c(nc3ccccc32)[nH]1 do in these assays?
CYP2C19 activ: 1; sEH act: 11.7; sEH inhibitor: -6.2; CYP2C9 inhib: 37.0; CYP2C9 activ: 0.6; CYP2C19 inhib: -2.4

Results for Cc1cc(C)n(C(=O)CNC(=O)Cc2ccccc2)n1 ?
CYP2C19 activ: 0.8; sEH act: -4.2; sEH inhibitor: 4.2; CYP2C9 inhib: -58.6; CYP2C9 activ: 1.6; CYP2C19 inhib: 17.1

What do the screens show for `Cc1ccc(-c2noc(C3CCCN(C(=O)C4CCCCC4)C3)n2)o1` (stereo unspecified)?
CYP2C19 activ: 0.5; sEH act: -16.6; sEH inhibitor: 17.9; CYP2C9 inhib: 59.6*; CYP2C9 activ: 0.4; CYP2C19 inhib: 53.1*

Results for O=C(Nc1ccc(Cl)cc1)c1cccs1 ?
CYP2C19 activ: 0.8; sEH act: -37.8; sEH inhibitor: 36.6; CYP2C9 inhib: -4.2; CYP2C9 activ: 1; CYP2C19 inhib: 19.6

Results for COc1ccc(S(=O)(=O)Nc2nnc(CC(C)C)s2)cc1 ?
CYP2C19 activ: 1; sEH act: 7.4; sEH inhibitor: -9.4; CYP2C9 inhib: 63.0*; CYP2C9 activ: 0.4; CYP2C19 inhib: -2.3

How did Cc1ccc(Cl)cc1NC1=C/C(=N\S(=O)(=O)c2cccs2)c2ccccc2C1=O do in these assays?
CYP2C19 activ: 0.3; sEH act: 8.4; sEH inhibitor: -6.9; CYP2C9 inhib: 92.0*; CYP2C9 activ: 0.1; CYP2C19 inhib: 66.0*

What do the screens show for `O=S(=O)(Nc1ccc2c(c1)OCCO2)c1cccc2nsnc12`?
CYP2C19 activ: 0.4; sEH act: 12.1; sEH inhibitor: -10.6; CYP2C9 inhib: 34.7; CYP2C9 activ: 0.7; CYP2C19 inhib: 59.7*

How did Brc1ccc(-c2nnc3n2C2(CCCC2)Cc2ccccc2-3)o1 do in these assays?
sEH act: -8.0; sEH inhibitor: 9.1

How did CCOC(=O)C1=C(C)N=c2sc(=C(C)C)c(=O)n2C1c1ccc(N(C)C)cc1 (stereo unspecified) do in these assays?
sEH act: -7.7; sEH inhibitor: 10.3

Results for O=C(Cn1nnc(-c2ccccc2Cl)n1)N1CCN(S(=O)(=O)c2ccc(Cl)cc2)CC1 ?
CYP2C19 activ: 0.9; CYP2C9 inhib: 11.3; CYP2C9 activ: 0.9; CYP2C19 inhib: 12.0

What do the screens show for `Cc1ccc(S(=O)(=O)Cc2ccc(C(=O)NCCCN3CCCC3=O)o2)cc1`?
CYP2C19 activ: 1; sEH act: -9.7; sEH inhibitor: 9.3; CYP2C9 inhib: 23.3; CYP2C9 activ: 0.8; CYP2C19 inhib: 2.5

How did Cc1ccccc1N/C(SCc1ccc(Cl)cc1)=C(/C#N)C(=O)NCc1ccco1 do in these assays?
CYP2C19 activ: 0.2; sEH act: 8.8; sEH inhibitor: -5.7; CYP2C9 inhib: 55.3*; CYP2C9 activ: 0.4; CYP2C19 inhib: 84.8*
